The values below come from PubChem BioAssay (NCI).

Values joined by “and” are separate entries in the source; they are usually repeats but may differ in a detail not shown here. Equal entries are not always repeated. This is part of a sample that, as a whole, favours compounds with a hit. Of some 83,000 tested, about 20% had one in any assay.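 Step 1: grow cells in 96-well plates. Step 2: add test compound at a single concentration. Step 3: incubate 48 h. Step 4: record percent growth.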 A number with no mark means an inactive call. Active and inactive are the calls of the source. The calls were made as follows: active = growth percent below 10; inactive = the rest.

The first test relates to CAKI-1 renal. Nature of the test: NCI-60 one-dose screen, 48 h (100 = growth as untreated, 0 = no growth, -100 = all killed). Conditions: 10 µM unless noted.
In the case of `CCN(CC)CCCC(C)Nc1ccnc2cc(Oc3ccccc3)ccc12` (stereo unspecified), the growth was 68.8%.

As for `CN1C(=O)C(N=Nc2ccc([N+](=O)[O-])cc2)SC1=S` (stereo unspecified), the growth is 103% and 75.3%.

Regarding `COc1ccccc1NC(=O)OCC#CCOC(=O)Nc1ccccc1OC`, the growth was 94.3% and 88.6%.

`O[C@H](c1cc(C(F)(F)F)nc2c(C(F)(F)F)cccc12)[C@@H]1CCCCN1`: the growth was 72.7% and 50.9%.

As for `N#C/C(=C1C=C/C(=N/O)C(Br)=C/1)c1ccccc1`, the growth is 15.1%.

Regarding `CC1=C[C@H]2c3c(c(O)c(O)c4oc5cc(O)cc(O)c5c(=O)c34)[C@H](c3cc(O)c(O)c4oc5cc(O)cc(O)c5c(=O)c34)[C@H]2C(C)(C)C1`, the growth was -20.5% (active) and -2.78% (active).

Turning to `COc1ccc(/C(C#N)=C/c2ccccn2)cc1`, the growth was 101% and 126%.

As for `CC(=O)Oc1cc(C(=O)O)cc(OC(C)=O)c1OC(C)=O`, the growth was 99.5% and 95.5%.

Consider `COc1ccc(Cn2c(NCCN=C(N)N)nc(=O)n(Cc3ccc(F)cc3)c2=O)cc1`, for which the growth was 95.2% and 86.5%.

In a further test the test system is A498 renal. The description is as above. Conditions: 10 µM unless noted.
For `CC1CCCC(=O)O1` (stereo unspecified), the growth was 110% and 97.8%.

`Cc1ccc(S(=O)(=O)NCN2C(=O)c3ccccc3C2=O)cc1`: the growth is 111%.

Turning to `O=C(N/N=C/c1cccc2ccccc12)C1CC1`, the growth was 102%.

For `CN(C)CCCNC1=C(Cl)C(=O)c2ccccc2C1=O`, the growth was 103% and 85.4%.

On to `COc1ccc2nc(Cl)cc(C)c2c1`, for which the growth was 86% and 83.4%.

With `CN(C)c1ccc(C(=C2C=CC(=[N+](C)C)C=C2)c2ccccc2Cl)cc1`, the growth was -64% (active) and -87.1% (active).

Take `OCc1ccccn1`: the growth is 81.8%.

In the case of `Nc1ccccc1SC1CC(=O)N(c2cccc3ccccc23)C1=O` (stereo unspecified), the growth was 88.8%.

Turning to `N/C(=N\N=C\c1ccc2c(c1)OCO2)N/N=C\c1ccc2c(c1)OCO2`, the growth is 121% and 85.9%.

With `N#C/C(=C/c1c(O)ccc2ccccc12)C(N)=O`, the growth is 107%.

As to `Oc1ccc(/C=C/c2ccccc2)cc1`, the growth is 83.1% and 59.4%.

As for `COc1ccc2ccccc2c1/C=N/N1CCCCC1`, the growth was 89%.

For `O=C(Nc1cccc(-n2ccc3c(NC(=O)c4ccccc4)nccc32)c1)c1ccc(Cl)c(C(F)(F)F)c1`, the growth is 15.3% and 75.5%.

For `CCOc1ccc(Nc2c3ccccc3nc3ccccc23)cc1`, the growth is 73.5% and 35.5% and 72.8%.

Consider `CCOc1ccc2cc(-c3nn(CC4CCN(C)CC4)c4ncnc(N)c34)ccc2c1`, for which the growth was 74% and 23.7%.

Consider `C[N+](C)(C)CN1C(=O)c2ccccc2C1=O`, for which the growth is 98.2%.

On to `S=C(S)N1CCCC1`, for which the growth is 72.5% and 102%.

`O=C1C2=C(C(=O)c3ccccc31)C(O)(S(=O)(=O)O)C(O)(S(=O)(=O)O)C1N=CC=CC21` (stereo unspecified): the growth is 82.1% and 33.9%.

Take `Cc1cc(O)c2c(c1)C(=O)c1cc(O)cc(O)c1C2=O`: the growth is 82.7% and 75.8%.

As to `CCN(CC)CCC(CNc1ccnc2cc(Cl)ccc12)c1ccc(OC)cc1` (stereo unspecified), the growth is 38.2% and 28.7%.

`O=[N+]([O-])c1ccc2nc3c4ccccc4c4ccccc4c3nc2c1`: the growth was -39.8% (active).

Consider `COc1cc2nc(N3CCC[C@@H](NC(=O)C4COc5ccccc5O4)C3)nc(N)c2cc1OC` (stereo partly specified), for which the growth is 99.4% and 83.5%.

As for `NC(=S)NN=C1CCC(C2CCCCC2)CC1` (stereo unspecified), the growth was 88.2%.

Turning to `Cc1ccc2nc3c(nc2c1)-c1cccc2cccc-3c12`, the growth is 83.1%.

Turning to `CC(C)N=c1cc2n(-c3ccc(Cl)cc3)c3ccccc3nc-2cc1Nc1ccc(Cl)cc1`, the growth was 74.8% and 18.4%.

Regarding `CN1C(=O)C(N=Nc2ccc([N+](=O)[O-])cc2)SC1=S` (stereo unspecified), the growth was 85.5% and 89.6%.

As to `COc1ccccc1NC(=O)OCC#CCOC(=O)Nc1ccccc1OC`, the growth was 87.5% and 92.8%.
